High-throughput results from PubChem.
ATXN2 expr inh = inhibitors of ATXN2 expression; Potency, µM (highest dose often 57 µM), for inactives: at the top dose activity change, negative = inhibition, hits mostly inhibitors; actives 0.72% (n = 360,000); HEK-293 ATXN2-luciferase reporter, luminescence, 24 h; AID 1745845; further: on the % scale 0 is the no-effect control and ±100 the full control effect; nearly all actives have a fitted effect of over 55% in size
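ATXN2-luciferase reporter cells (luciferase flanked by upstream and downstream ATXN2 gene portions) were treated 24 h at 37 °C with compounds at up to 57 uM. SteadyGlo luminescence gave expression; GF-AFC fluorescence gave viability.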
HT1080 IDH1KD tx = toxicity to HT-1080 IDH1 knockdown cells (counter line) | actives 2% (n = 360,000) | Potency, µM (titrated, usually from 46.1 µM), inactives show at the highest dose activity, negative = toxicity, hits mostly cytotoxic | AID 686971 | HT-1080 IDH1 knockdown viability, ATP luminescence, 48 h;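 further: 0% = DMSO wells and -100% = cell-free medium wells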
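HT-1080-IDH1KD cells (IDH1 knocked down), 750/well in RPMI with 5% FBS, treated with compound 48 h at 37 degrees C. Viability by CellTiter-Glo luminescence, normalised to DMSO and no-cell wells; concentration-response curves classed.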
ATXN viability = cell viability loss in ATXN counter-screen | S2 cells (HEK-293 line with an ATXN2-luciferase reporter) viability, CellTiter-Fluor protease fluorescence, 24 h | actives 0.49% (n = 400,000) | Potency, µM (doses to about 56.7 µM), actives largely listed as cytotoxic | AID 651635; further: nearly all actives have a fitted effect of over 40% in size
HT1080NT lethal = kills 2HG-producing HT-1080-NT fibrosarcoma cells; actives 1.6% (n = 360,000); AID 686970; Potency, µM (series often up to 46.1 µM), without a hit: at the top dose activity, negative = less viability, actives largely listed as cytotoxic; HT-1080-NT fibrosarcoma viability, CellTiter-Glo ATP luminescence, 48 h;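 further: NT is the 2HG producing partner of a matched IDH1 knockdown line; 0% = DMSO-treated cells and -100% = media-only wells without cells; nearly all actives have a fitted effect of over 55% in size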
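750 cells/well, RPMI + 5% FBS; 2 h settle, compound pin-transfer, 48 h at 37 degrees C. CellTiter-Glo 10 min RT, luminescence. Normalized to DMSO and media-only wells.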
TGFb inhibitor = blocks TGF-b signaling | HepG2 CAGA-GFP TGF-b/SMAD3 reporter, GFP fluorescence, 18 h; TGF-beta stimulated, 500 pg/mL final | Potency, µM (titrated, usually from 46.1 µM), for inactives: at the highest dose activity, negative = inhibition, actives largely listed as inhibitors | actives 1.2% (n = 410,000); further: on the % scale 0 is the no-effect control and ±100 the full control effect; nearly all actives have a fitted effect of over 65% in size
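GFP signal (ex488/em500-530) from TGF-beta-stimulated HEPG2 CAGA-GFP cells, 500 pg/mL final, 18 h at 37 degrees C in DMEM plus 1% FBS, normalized to unstimulated and DMSO-stimulated controls.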
HepG2 viability = HepG2 cytotoxicity, counter-screen for TGF-b inhibitors; AID 588856; actives 0.76% (n = 410,000); Potency, µM (titrated, usually from 46.1 µM), without a hit: at the highest dose activity change, negative = cytotoxicity, most hits filed as cytotoxic; HepG2 CAGA-GFP viability, ATP luminescence, 18 h
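CellTiter-Glo luminescence gave cytotoxicity after 18 hours at 37 degrees C. The cells were HepG2 CAGA-GFP in 1% FBS DMEM, stimulated with 500 pg/mL TGF-beta after compound addition. %Activity was normalised to no-cell wells (complete cell-killing) and DMSO (no toxicity), and curves were fitted and classified.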
An asterisk follows results filed as active; i = inactive; ? = inconclusive; . = no result shown; [ ] = remark or other dose. Sampled rows, rich in hits. Any-hit rate of the full collection: about 3.8%. The call rests on the fitted dose curve; in most records, active means well fitted curve in the direction sought with a large enough effect; inconclusive means small, poorly fitted or top-dose-only effect, or another doubt; inactive means no such curve, though single readings can be large; an effect the other way counts as inactive or inconclusive. Potency means the concentration at half of the fitted maximal effect.

SMILES | ATXN2 expr inh | HT1080 IDH1KD tx | ATXN viability | HT1080NT lethal | TGFb inhibitor | HepG2 viability
O=C(Nc1ccccc1)Nc1ccc(-c2ccc(C(=O)[C@H]3CCC[C@H]3C(=O)O)cc2)cc1 | 26% | . | . | . | . | .
CC1=C(C(=O)Nc2ccc(Cl)cc2)C(C(C)C)n2nc(SCc3ccc(Cl)cc3)nc2N1 (stereo not given) | 0% | . | i | . | 5% | -23%
CCOC(=O)C1=C(N)Oc2cc(O)ccc2C1c1ccc(C)cc1 (stereo not given) | -26% | 21µM* | i | ? | ? | -55%
c1ccc(OCCNc2nc(NCC3CC3)nc3cc(-c4ccccc4)sc23)cc1 | ? | ? | 16µM* | 15µM* | ? | -92%
COc1ccc2c(c1)c[n+](C)c1c3cc(OC)c(OC)cc3ccc21 | 18µM* | 10µM* | ? | 9.2µM* | . | .
COc1ccc(Cl)cc1-c1cc(C(=O)Nc2ccc(C)c(NS(C)(=O)=O)c2)[nH]n1 | 22µM* | 23µM* | 16µM* | 21µM* | ? | -73%
CCc1ccc(OCC(O)CN2CCC(CN3C(=O)c4cccc5cccc(c45)C3=O)CC2)cc1 (stereo not given) | 25µM* | 8% | . | -1% | -14% | -8%
O=C([C@@H]1C[C@@H](Sc2nc3ccccc3[nH]2)CN1Cc1c(F)cccc1F)N1CCOCC1 | . | . | i | . | . | .
O=C1NC(c2ccccc2)=C(c2nc3ccccc3s2)C(c2ccc(O)cc2)N1 (stereo not given) | ? | 5.6µM* | ? | 7.9µM* | ? | -81%
COc1ccc(C(=O)/C=C/c2ccc(O)cc2)c2c1CC(O)C(C)(C)O2 (stereo not given) | ? | -3% | i | -2% | -10% | -5%
CN(C)c1ccc(/C=C/c2cncc3ccccc23)cc1 | . | . | . | . | 3% | -2%
CCN(CC)S(=O)(=O)c1cccc(C(=O)N[C@H](C(=O)Nc2nc3ccccc3s2)C(C)C)c1 | 10% | -24% | i | -26% | ? | -28%
CCOc1ccc(NS(=O)(=O)c2ccc3[nH]c4c(c3c2)CCCC4)cc1 | ? | . | ? | . | 11µM* | 11µM*
OCC1OC(n2cnc3ncccc32)C(O)C1O (stereo not given) | -12% | ? | i | 21µM* | ? | -31%
Cc1nc2cc(-c3ccccc3)sc2c(=O)n1N | 0.89µM* | 3.7µM* | i | 3.7µM* | -13% | 7.1µM*
Cc1nc2cc(C(=O)N3c4ccccc4CC3C)ccc2s1 (stereo not given) | 3%[11.3 µM] | 13µM* | i | 12µM* | 0% | 3%
CCC(=O)N[C@@H]1c2ccccc2C2(CCN(Cc3ccccn3)CC2)[C@H]1OC | . | . | i | . | . | .
COc1ccc(/C=C2\SC(=S)N(CCC(=O)Nc3ccc(O)cc3)C2=O)cc1 | 5% | 0% | i | ? | 0% | 3%
CCOc1cc(CNC(=O)c2ccc(Cn3c(=O)c4cccn4c4cccnc43)cc2)ccc1OC | . | . | . | . | -14% | -15%
Cc1cccc(NC(=O)c2sc3nc4c(cc3c2N)CN(C(C)C)CC4)c1 | ? | . | ? | . | -28% | -23%
Cc1ccc(S(=O)(=O)CCc2nnc(NC(=O)CCl)s2)cc1C | 6% | 15µM* | i | ? | -23% | -45%
COCCNC(=O)Nc1cc(C(=O)NCc2ccc(C(C)C)cc2)ccc1N1CCCC1 | 13% | . | ? | . | 0% | -6%
O=C(NC(=S)Nc1cccc(S(=O)(=O)NC2=NCCC2)c1)c1cc(-c2ccco2)nc2ccccc12 | -14% | 1.6µM* | ? | 9.2µM* | -14% | 2%
CN(c1ccccc1)c1ccc(/C=C/[N+](=O)[O-])cc1 | -2% | 5.8µM* | . | 5.2µM* | ? | 7.9µM*
Clc1ccc(-c2ccc(CNCCSc3nnnn3-c3ccccc3)o2)cc1 | -24% | . | i | . | ? | -57%
SMILES | ATXN2 expr inh | HT1080 IDH1KD tx | ATXN viability | HT1080NT lethal | TGFb inhibitor | HepG2 viability
NC(=S)N=Nc1c(O)n(Cc2ccc(F)cc2)c2ccccc12 | ? | -29% | ? | -25% | -10% | -25%
Cc1cc2nc3ccc(=[N+](C)C)cc-3sc2cc1N | 7.1µM* | 4.1µM* | 13µM* | 8.2µM* | ? | 8.9µM*
c1ccc(-c2nc3ccccc3o2)nc1 | 35% | 8% | i | 6% | ? | -2%
CC(/C=C/c1ccc(N(C)C)cc1)=N\N=C1\NC(=O)CC(C(=O)Nc2ccccc2)S1 (stereo not given) | 4% | ? | i | -17% | 16µM* | 2%
COc1cc(NC(=O)C2CCCN(S(=O)(=O)c3cccc4nsnc34)C2)cc(OC)c1 (stereo not given) | -12% | -12% | ? | -4% | 1% | -31%
O=C(CN1c2ccccc2Sc2ccccc21)NNC(=O)Nc1ccc(Cl)c(Cl)c1 | -10% | ? | i | 21µM* | ? | 13µM*
Cc1ccc(NC2=C/C(=N/S(=O)(=O)c3cccs3)c3ccccc3C2=O)cc1C | 8% | 0% | i | -1% | -16% | -15%
Cn1cc(CN2CCCC(CO)(Cc3ccccc3)C2)c2ccccc21 (stereo not given) | 0%[11.3 µM] | ? | i | ? | 18% | 1%
CCOC(=O)c1c(SCCN2CCCCC2)n(-c2ccccc2)c(=S)n(-c2ccccc2)c1=O | 20µM* | -2% | ? | 1% | 0% | 0%
Cc1ccc(NC(=O)c2cn(-c3ccccc3)nc2-c2ccccc2)cc1 | -8% | . | i | . | ? | -21%
O=C(NCc1ccccc1)C1Nc2ccc(OC(F)(F)F)cc2C2C=CCC12 (stereo not given) | -16% | 7% | i | 4% | ? | -4%
COc1cc(OC)c(-c2c3cc(O)c(=O)cc-3oc3cc(O)c(O)cc23)cc1OC | -31% | ? | 13µM* | ? | ? | -10%
CC(C)CNC(=O)c1cn(C2CCN(Cc3nc4ccccc4s3)CC2)nn1 | . | . | i | . | . | .
O=C(CCCc1ccccc1)Nc1ccnn1C1CCN(Cc2ccccn2)CC1 | -8% | -17% | i | -5% | 10% | 15%
O=C(NCc1cccnc1)[C@@H]1CC=C[C@@H]2CCN(Cc3ccc(Cl)c(Cl)c3)C(=O)[C@@H]21 | -13% | -1% | i | -2% | 11µM* | -5%
CCCn1c2ccccc2c2nnc(SCCN3CCOCC3)nc21 | -13% | ? | i | -4% | 15% | -6%
COc1cc2cc(CN(CCc3cccc(C)c3)C(=S)NCCCN(C)C)c(=O)[nH]c2cc1OC | -20% | 0% | i | -14% | ? | -103%
